# Screening data from PubChem BioAssay.
# Hits are enriched below; roughly 18% of the tested compounds scored in any of these assays.
# TGFb SMAD3 inh – TGF-b pathway inhibition. AID 588855. Potency, µM (top dose mostly 46.1 µM), most hits filed as inhibitors. HepG2 CAGA-GFP TGF-b/SMAD3 reporter, GFP fluorescence, 18 h; TGF-beta stimulated, 500 pg/mL final. hit rate 1.2% among 410,000; note: nearly all actives have a fitted effect of over 65% in size
#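 TGF-beta reporter screen: HEPG2 CAGA-GFP, 1% FBS, 500 pg/mL TGF-beta final, 18 h; per-cell GFP summed per well; curves fitted and categorized by class.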
# IL1B secr inh – inflammasome signaling inhibition, IL-1 beta readout. activity change, % at 57.5 µM. THP-1 LPS/ATP IL-1B secretion, AlphaLISA, 16 h; stronger effect = lower value. hit rate 4.7% among 360,000. AID 743279; in the data active = activity change below about -50%; inconclusive = mostly about -30% to -49%
#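 THP-1 cells pretreated 1 hr with compounds (up to 57.5 uM final), then stimulated with LPS (250 ng/mL final) plus ATP (1.25 mM final); secreted IL-1B measured by AlphaLISA after 16 hr, decreased signal indicating inhibition.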
# TDP1 block – inhibitors of human tyrosyl-DNA phosphodiesterase TDP1; Q9NUW8; recombinant TDP1, AlphaScreen DNA substrate cleavage; Potency, µM (titrated, usually from 130 µM), usual class: inhibitors; hit rate 0.28% among 350,000; AID 485290; note: nearly all actives have a fitted effect of over 40% in size
# Target sequence (Q9NUW8 whole entry, looked up): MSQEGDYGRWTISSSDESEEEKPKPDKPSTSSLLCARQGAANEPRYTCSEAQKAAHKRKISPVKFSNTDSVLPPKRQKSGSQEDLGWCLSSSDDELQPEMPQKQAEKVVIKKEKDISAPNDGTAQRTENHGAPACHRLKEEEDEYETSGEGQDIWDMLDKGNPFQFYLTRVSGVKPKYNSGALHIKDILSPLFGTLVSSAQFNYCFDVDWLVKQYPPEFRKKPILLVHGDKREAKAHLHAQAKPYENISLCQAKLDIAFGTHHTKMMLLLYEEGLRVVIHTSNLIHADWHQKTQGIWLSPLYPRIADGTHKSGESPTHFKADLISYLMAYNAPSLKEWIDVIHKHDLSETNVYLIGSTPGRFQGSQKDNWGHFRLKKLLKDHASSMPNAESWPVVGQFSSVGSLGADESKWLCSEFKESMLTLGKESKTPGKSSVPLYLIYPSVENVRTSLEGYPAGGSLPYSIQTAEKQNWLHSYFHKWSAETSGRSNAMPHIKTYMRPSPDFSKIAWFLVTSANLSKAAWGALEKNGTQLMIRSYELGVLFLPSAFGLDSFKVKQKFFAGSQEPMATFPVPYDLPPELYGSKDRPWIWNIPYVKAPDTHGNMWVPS
#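 Enzyme-compound mixtures sat 15 min at room temperature, followed by a 5 min reaction with 15 nM final substrate and 10 min with AlphaScreen beads. Recombinant human Tdp1 was used at 1 nM final.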
# HepG2 viability – kills HepG2 cells in TGF-b inhibitor counter-screen | HepG2 CAGA-GFP viability, ATP luminescence, 18 h | Potency, µM (titrated, usually from 46.1 µM), actives largely listed as cytotoxic | hit rate 0.76% among 410,000 | AID 588856
#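 CellTiter-Glo luminescence gave cytotoxicity after 18 hours at 37 degrees C. The cells were HepG2 CAGA-GFP in 1% FBS DMEM, stimulated with 500 pg/mL TGF-beta after compound addition. %Activity was normalised to no-cell wells (complete cell-killing) and DMSO (no toxicity), and curves were fitted and classified.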
# DT40 TDP1 no CPT – qHTS for Inhibitors of human tyrosyl-DNA phosphodiesterase 1 (TDP1): qHTS in cells in absence of CPT. DT40 Tdp1-/- hTDP1 cells, no CPT, ATP luminescence, 48 h. hit rate 15% among 420,000. AID 686978, 2013. Potency, µM (highest dose often 46.2 µM), usual class: inhibitors; note: nearly all actives have a fitted effect of over 55% in size
#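 Growth kinetics read by CellTiter-Glo luminescence after ≥48 hr at 37 °C. Cells: DT40 Tdp1-/- stably carrying human TDP1, 400 per well, compound exposure in the absence of CPT (DMSO vehicle).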
# DT40 TDP1 CPT – DT40-hTDP1 cell growth loss with CPT. chicken DT40 Tdp1-/-;hTDP1 cells + 20 nM CPT, ATP luminescence, 48 h. Potency, µM (top dose mostly 46.2 µM), actives largely listed as inhibitors. hit rate 12% among 420,000. AID 686979; note: nearly all actives have a fitted effect of over 55% in size
#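 Cell growth measured by CellTiter-Glo luminescence after a minimum 48 h, 37 C compound exposure with 20 nM CPT in Tdp1-knockout DT40 cells stably expressing hTDP1, seeded 400/well; qHTS titration format.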
# A number is an active result; n = inactive; u = inconclusive; x = not tested or not shown; [ ] = dose if it differs, or a comment. Unless noted, calls come from the whole dose curve; as a rule, active = well fitted curve in the direction sought with a large enough effect; inconclusive = small, poorly fitted or top-dose-only effect, or another doubt; inactive = no such curve, though single readings can be large; an effect the other way counts as inactive or inconclusive.
SMILES,TGFb SMAD3 inh,IL1B secr inh,TDP1 block,HepG2 viability,DT40 TDP1 no CPT,DT40 TDP1 CPT
Cc1cccc(CCNC(=O)C2CCC(CNS(=O)(=O)c3ccccc3)CC2)c1 (stereo not given),n,x,n,n,u,n
O=C(O)c1n[nH]c2c1CCCC2,n,n,n,n,n,n
CCOC(=O)Nc1ccc2c(c1)N(CCCN(C)C)c1ccccc1CC2,n,n,x,n,u,23µM
CCNC(=O)C1(C)CCCN1C(=O)c1ccc2c(c1)OCO2 (stereo not given),n,n,x,n,n,n
COc1cc(/C=C2/SC(=O)N(CC(=O)N3CCCC3)C2=O)ccc1Oc1ccc([N+](=O)[O-])cn1,n,-63,n,n,21µM,u
COc1ccccc1-c1c(C(F)(F)F)oc2cc(OS(C)(=O)=O)ccc2c1=O,n,n,n,n,u,u
COc1ccc(/C=C/CN2CCN(Cc3ccccc3)C(CCO)C2)cc1 (stereo not given),n,n,x,n,n,n
COc1ccc2cc(C(C)C(=O)N3CCC(C)CC3)ccc2c1 (stereo not given),n,u,n,n,u,16µM
CCC(C(=O)N1CCCCCC1)n1nc(C)n2c(cc3occc32)c1=O (stereo not given),n,n,n,n,n,n
O=[N+]([O-])c1ccc(/C=N/n2cnc3ccccc32)s1,u,-73.8,n,8.91µM,3.66µM,3.66µM
COc1ccccc1NS(=O)(=O)c1cc(NC(=O)C(C)(C)C)ccc1N1CCOCC1,n,n,x,n,n,u
COc1ccc(NC(=O)CSc2nnc(-c3ccccc3C)n2N)cc1OC,n,n,n,n,n,n
Cc1cccc(N2C(=O)CS(=O)(=O)C23C(=O)N(Cc2c(F)cccc2Cl)c2ccccc23)c1 (stereo not given),n,x,n,n,23.1µM,20.6µM
N/C(=N\OC(=O)CCCc1ccccc1)c1cccnc1,u,n,n,n,n,n
COc1ccc(CN2CCN(Cc3cc4ccccc4o3)CC2CCO)cc1C (stereo not given),n,u,n,n,u,u
COc1ccc(Nc2nnc(Cc3ccncc3)c3ccccc23)c(OC)c1,n,-57,x,n,n,n
CC(C)Sc1ncc(Cl)c(C(=O)Nc2ccc(S(=O)(=O)Nc3ncccn3)cc2)n1,n,x,n,n,n,u
O=c1oc2ccccc2cc1-c1csc(Cc2nc(-c3ccc(Cl)cc3)cs2)n1,u,n,n,n,26µM,u
C=CCN1C(=O)C(O)(CC(=O)c2ccccc2)c2ccccc21 (stereo not given),n,n,n,n,18.4µM,u
Cc1nnsc1C(=O)Nc1ccc(S(=O)(=O)N2CCC(C)CC2)cc1,n,-55,n,n,10µM,u
c1ccc(OCCN2CCNCC2)cc1,n,n,x,n,n,n
CCCCc1ccc(NC(=O)C2CCCO2)cc1 (stereo not given),n,n,n,n,n,n
CCOc1ccccc1NC(=O)CN1c2ccccc2S(=O)(=O)c2ccccc21,u,x,n,n,u,26µM
Cc1ccc(N2CC(NC(=O)C(=O)c3c(C)[nH]c4ccccc34)CC2=O)cc1C (stereo not given),n,n,x,n,n,n
CCC1CCCCN1C(=O)CCCOc1ccccc1 (stereo not given),n,n,n,n,u,23.1µM
SMILES,TGFb SMAD3 inh,IL1B secr inh,TDP1 block,HepG2 viability,DT40 TDP1 no CPT,DT40 TDP1 CPT
COc1ccc(CCNS(=O)(=O)c2ccc(N3CCCCS3(=O)=O)cc2)cc1OC,n,x,n,n,21µM,u
CCSc1cc(C)nc2ncnn12,n,n,n,n,n,n
COc1ccc2cc1Oc1ccc(cc1)C[C@H]1c3c(cc4c(c3Oc3cc5c(cc3OC)CCN(C)[C@@H]5C2)OCO4)CCN1C,u,u,n,n,5.8µM,6.51µM
Cc1nn(CC(=O)NCc2ccccc2Br)c(=O)c2cc3occc3n12,x,x,n,n,n,n
CN(c1ccccc1C(=O)Nc1ccccc1-c1ccccc1)S(C)(=O)=O,n,n,x,n,n,n
COCCNC(=O)c1ccc2c(c1)N(Cc1cc(C)ccc1C)C(=O)c1ccccc1S2=O (stereo not given),u,x,n,n,15µM,u
COc1ccc(S(=O)(=O)N(C)C[C@H]2Oc3ccc(NC(=O)Nc4ccc5c(c4)OCO5)cc3CC(=O)N([C@@H](C)CO)C[C@@H]2C)cc1,u,u,n,n,u,u
COCC(=O)N(CCc1ccc(OC)cc1)Cc1nc2ccccc2c(=O)[nH]1,n,n,n,n,3.3µM,u
CCCS(=O)(=O)NC(=O)C1(C)CCCN(C(=O)c2cc(-c3cccs3)oc2C)C1 (stereo not given),n,n,x,n,n,n
CC(C)(C)c1ccc(-c2ccc3c(c2)S(=O)(=O)c2ccccc2C3=O)cc1,n,n,x,n,23µM,u
COc1ccc(NC(=O)CSc2nc3c(sc4ccccc43)c(=O)n2CCCN2CCCC2)cc1,n,n,n,n,u,21µM
CC[C@]12c3[nH]c4ccc(Cl)cc4c3CCN1C(=O)[C@@H](CC(=O)NCc1ccco1)C[C@@H]2C(=O)N1CCN(C(=O)c2ccco2)CC1,u,n,n,n,20.6µM,16.4µM
COc1ccc(C2CC(=O)c3cc(-c4nc(-c5ccc(Cl)cc5)cs4)c(=O)[nH]c3C2)cc1OC (stereo not given),n,x,n,n,u,n
COc1cc2nc(NC3CCN(Cc4ccccc4)CC3)nc(N3CCCN(C)CC3)c2cc1OC,x,x,x,x,5µM,5µM
CCN(CC)C(=O)c1scc2c1OCCO2,n,-56,n,n,n,n
COc1cc(/C=C/C(=O)c2ccc(C)cc2)ccc1OCC#N,u,-114,n,n,u,u
O=C(Nc1cccc(Cl)c1)C1CCCN(c2nn3cc(-c4ccc(F)cc4)nc3s2)C1 (stereo not given),n,x,n,n,23µM,u
CC(C)c1cc(=O)n2[nH]c(SCc3ccc(Cl)cc3)nc2n1,n,n,x,n,n,n
Cc1c(C(=O)N2CCCCC2)c(S(=O)(=O)N2CCc3ccccc32)c(C)n1C,n,n,n,n,n,n
CS(=O)(=O)c1ccccc1-c1nnc(NC(=O)c2ccc3c(c2)OCCO3)o1,n,x,n,n,u,n
COc1ccc(-c2noc(CN(C(=O)c3ccccc3Cl)C(C)C)n2)cc1,n,x,n,n,18µM,26µM
Cc1nc2ccccc2n2c(-c3ccccc3)c3c(=O)n(C)c(=O)n(C)c3c12,n,n,n,n,15µM,u
CC(=O)Nc1ccc(S(=O)(=O)N(Cc2ccco2)Cc2cc3ccccc3[nH]c2=O)cc1,n,n,n,n,u,u
CCOC(=O)N1CCN(C(=O)CSc2ccc(-c3ccc(OC)cc3)nn2)CC1,n,n,n,n,n,n
COc1ccc(C(=O)N(Cc2cc(OC)c(OC)c(OC)c2)c2ccccn2)cc1,n,x,n,n,21µM,u
Cc1cc(C(=O)CSc2nnc(-c3ccc(Cl)cc3)n2CC2CCCO2)c(C)n1C (stereo not given),n,n,n,n,23µM,12µM
Cc1cc2nc(-c3ccc(Cl)cc3)c(CC(C)(C)C)n2c(C)c1Br,n,n,x,n,u,15µM
